Drawing on PubChem BioAssay (EPA / NIEHS), this text covers outcome and AC50 for 9 compounds.

One may read the AC50 as the concentration at which the activity in the assay is half-maximal.

Assay [1] in a line: ATG_NFI_CIS: Attagene CIS-FACTORIAL HepG2 Assay for human Nuclear Factor I (NFI) (AID 2282989). The note with it: HepG2 cis-regulatory reporter, NFI response element transcription; actives raise or lower the signal. An outline of the steps:
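Reporter transcripts were measured by RT-PCR with fluorescent primer extension and capillary electrophoresis 24 h post-treatment. HepG2 cells carried transiently transfected cis-regulated reporter constructs reporting endogenous factor activity; gain or loss fitted against DMSO baseline.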

The target in assay [2] is Myc proto-oncogene protein (Homo sapiens) (UniProt P01106). Briefly: ATG_Myc_CIS: Attagene CIS-FACTORIAL HepG2 Assay for human Myelocytomatosis (Myc) Proto-Oncogene Transcription Factor (AID 2282990). The note with it: HepG2, Attagene cis-reporter transcription factor activity; actives raise or lower the signal. The procedure, abridged: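 HepG2 cells transiently transfected with multiple cis-promoter-driven reporter transcription units, so endogenous TF activity is read. After 24 h compound exposure, reporter mRNA was quantified by RT-PCR, 6-FAM labelling, HpaI digestion and capillary electrophoresis; bidirectional fit versus DMSO.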

Assay [3] can be described thus: ATG_NRF2_ARE_CIS: Attagene CIS-FACTORIAL HepG2 Assay for human Nuclear Factor Erythroid 2 Related Factor 2 (NFR2) response to Antioxidant Response Elements (ARE) (AID 2282992). The note with it: HepG2 Attagene ARE/NRF2 reporter, transcription factor activity; actives raise or lower the signal. The procedure, abridged:
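HepG2 cells transiently transfected with multiplexed cis-element reporter constructs, 24 h after chemical dosing; reporter mRNA quantified by RT-PCR, fluorescent primer extension, HpaI digestion and capillary electrophoresis. Bidirectional fit relative to DMSO.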

Assay [4] addresses Cellular tumor antigen p53 (Homo sapiens) (UniProt P04637). Nature of the assay: ATG_p53_CIS: Attagene CIS-FACTORIAL HepG2 Assay for human p53 Transcription Factor (AID 2282994). As to conditions: HepG2 p53 cis-element reporter, Attagene mRNA; actives raise or lower the signal. The procedure, abridged:
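HepG2 cells transiently transfected with cis-regulated multiple reporter transcription units, dosed 24 h. Reporter mRNA measured by RT-PCR, 6-FAM primer extension, HpaI digestion and capillary electrophoresis; bidirectional fit relative to DMSO.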

Assay [5] can be described thus: BSK_3C_TissueFactor: BioMAP Diversity Plus: 3C Assay for Tissue Factor Biomarker Activity (AID 2282997). The note with it: BioMAP 3C HUVEC, tissue factor biomarker readout; actives raise or lower the signal. An outline of the steps: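 Primary human umbilical vein endothelial cells in the 3C system were exposed to test chemical for 24 h, then Tissue Factor measured by ELISA. Activity was fitted bidirectionally against DMSO as negative control and baseline.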

Assay [6] is described as follows: BSK_3C_uPAR: BioMAP Diversity Plus: 3C Assay for Urokinase-type plasminogen activator receptor (uPAR) Biomarker Activity (AID 2282998). As to conditions: BioMAP 3C HUVEC, uPAR biomarker ELISA; actives raise or lower the signal. The procedure, abridged:
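Cell-surface uPAR on HUVEC (3C system) read by ELISA at 24 h post-treatment, with DMSO as baseline and fitting in both directions. Parallel cultures stained with SRB to flag overt cytotoxicity.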

Assay [7] is described as follows: BSK_3C_VCAM1: BioMAP Diversity Plus: 3C Assay for Vascular cell adhesion molecule 1 (VCAM1) Biomarker Activity (AID 2282999). The note with it: BioMAP 3C HUVEC, VCAM1 ELISA, cytokine-stimulated; actives raise or lower the signal. An outline of the steps: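 Human umbilical vein endothelial cells were dosed with compound for 24 h, after which cell-surface VCAM-1 was quantified by ELISA. Bidirectional curve fitting used DMSO as negative control and activity baseline.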
Background: ELISA stands for enzyme-linked immunosorbent assay.

Assay [8] can be described thus: BSK_4H_Eotaxin3: BioMAP Diversity Plus: 4H Assay for Eotaxin 3 Biomarker Activity (AID 2283000).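 As to outcome: CCL26 protein level quantified by ELISA in parallel with SRB cytotoxicity check.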 As to conditions: primary human endothelial cells (HUVEC); actives raise or lower the signal. The procedure, abridged:
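HUVEC, 24 h post-dose, ELISA for Eotaxin-3/CCL26. Gain or loss of signal fitted bidirectionally vs DMSO baseline.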

Assay [9] has as its target human Peroxisome Proliferator-activated Receptor alpha (PPARa), PPARA (gene 5465) (UniProt Q07869). Briefly: ATG_PPARa_TRANS: Attagene TRANS-FACTORIAL HepG2 Assay for human Peroxisome Proliferator-activated Receptor alpha (PPARa) (AID 2283001; active = hit-call score of the fitted dose curve at least 0.9, where 1 is the maximum). The procedure, abridged:
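HepG2 cells transiently transfected with multiplexed GAL4-UAS reporter units and chimeric NR-Gal4 constructs were dosed for 24 h. Reporter mRNA was measured by RT-PCR with fluorescent labelling and capillary electrophoresis; gain of signal fitted against DMSO.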

The target in assay [10] is human Peroxisome Proliferator-activated Receptor delta (PPARd), PPARD (gene 5467) (UniProt Q03181). Nature of the assay: ATG_PPARd_TRANS: Attagene TRANS-FACTORIAL HepG2 Assay for human Peroxisome Proliferator-activated Receptor delta (PPARd) (AID 2283002; active = hit-call score of the fitted dose curve at least 0.9, where 1 is the maximum). An outline of the steps: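 HepG2 cells transiently transfected with multiplexed GAL4-UAS reporter units and exogenous chimeric NR-Gal4 proteins; 24 h compound exposure. Reporter mRNA measured by RT-PCR, 6-FAM labelling, HpaI digestion and capillary electrophoresis; gain of signal versus DMSO.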

Read-out in assay [11]: Intercellular Adhesion Molecule 1 (ICAM1), ICAM1 (gene 3383)
Nature of the assay: BSK_3C_ICAM1: BioMAP Diversity Plus: 3C Assay for Intercellular Adhesion Molecule 1 (ICAM1) Biomarker Activity (AID 2283003). As to conditions: primary human endothelial cells (HUVEC); actives raise or lower the signal. An outline of the steps:
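Primary human umbilical vein endothelial cells in the BioMAP 3C system were exposed to chemicals for 24 h, then ICAM-1 was quantified by ELISA. Activity was fitted bidirectionally against the DMSO negative control baseline.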

Assay [12] is described as follows: BSK_3C_Proliferation: Cell Proliferation Assessment in the BioMAP Diversity Plus: 3C Assay (AID 2283006).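 Also: potency may reflect either rise or fall in cell number versus DMSO.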 The note with it: primary human endothelial cells (HUVEC). The procedure, abridged:
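Human umbilical vein endothelial cells were grown sub-confluent and exposed to chemical for 48 h, then fixed with 10% TCA and stained with 0.1% sulforhodamine B; absorbance at 560 nm gave relative cell number, fitted bidirectionally against DMSO baseline.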

Assay [13] concerns the target Peroxisome proliferator-activated receptor gamma (Homo sapiens) (UniProt P37231). Nature of the assay: ATG_PPARg_TRANS: Attagene TRANS-FACTORIAL HepG2 Assay for human Peroxisome Proliferator-activated Receptor-gamma (PPARg) (AID 2283007; active = hit-call score of the fitted dose curve at least 0.9, where 1 is the maximum). An outline of the steps:
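Twenty-four hours after chemical dosing of transiently transfected HepG2 cells, isolated RNA was converted to cDNA, reporter sequences amplified and 6-FAM-labelled, then HpaI-digested and analysed by capillary electrophoresis. Signal increase against DMSO was fitted.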

Assay [14] addresses Nuclear receptor subfamily 1 group I member 2 (Homo sapiens) (UniProt O75469). Nature of the assay: ATG_PXR_TRANS: Attagene TRANS-FACTORIAL HepG2 Assay for human Pregnane X Receptor (PXR) (AID 2283008; active = hit-call score of the fitted dose curve at least 0.9, where 1 is the maximum). An outline of the steps: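 HepG2 cells transiently transfected with GAL4-UAS reporter units and PXR-Gal4 chimera, exposed 24 h. Reporter mRNA quantified by RT-PCR, fluorescent labelling, HpaI digestion and capillary electrophoresis; gain of signal vs DMSO.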

In assay [15] the target is human RAR-related Orphan Receptor beta (RORb), RORB (gene 6096) (UniProt Q92753). Briefly: ATG_RORb_TRANS: Attagene TRANS-FACTORIAL HepG2 Assay for human RAR-related Orphan Receptor beta (RORb) (AID 2283010; active = hit-call score of the fitted dose curve at least 0.9, where 1 is the maximum). The procedure, abridged: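 HepG2 cells were transiently transfected with multiplexed GAL4-UAS reporter units expressing chimeric nuclear receptor–GAL4 proteins, then dosed for 24 h. Reporter mRNA was quantified by RT-PCR with fluorescent labelling and capillary electrophoresis; gain of signal was fitted relative to DMSO.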

The target of assay [16] is human Retinoic Acid Receptor beta (RARb), RARB (gene 5915) (UniProt P10826). Briefly: ATG_RARb_TRANS: Attagene TRANS-FACTORIAL HepG2 Assay for human Retinoic Acid Receptor beta (AID 2283004; active = hit-call score of the fitted dose curve at least 0.9, where 1 is the maximum). An outline of the steps:
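HepG2 cells transiently transfected with multiplexed GAL4-UAS reporter units expressing chimeric NR–Gal4 fusions; 24 h compound exposure. Reporter mRNA quantified by RT-PCR, 6-FAM labelling, HpaI digestion and capillary electrophoresis; gain-of-signal fitted against DMSO baseline.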

Assay [17] is described as follows: ATG_Oct_MLP_CIS: Attagene CIS-FACTORIAL HepG2 Assay for human Octamer-Binding Transcription Factor (Oct) (AID 2282993). The note with it: HepG2 Attagene cis-factorial Oct reporter, mRNA; actives raise or lower the signal. An outline of the steps:
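Readout is reporter transcript level from RT-PCR with fluorescent primer extension and capillary electrophoresis, fitted in both directions against DMSO. Transfected HepG2 reporter units report endogenous factor activity after 24 h dosing.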

The target of assay [18] is human Retinoic Acid Receptor gamma (RARg), RARG (gene 5916) (UniProt P13631). Briefly: ATG_RARg_TRANS: Attagene TRANS-FACTORIAL HepG2 Assay for human Retinoic Acid Receptor gamma (RARg) (AID 2283009; active = hit-call score of the fitted dose curve at least 0.9, where 1 is the maximum). An outline of the steps: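 HepG2 cells transiently transfected with multiplexed reporter units expressing chimeric RARg-GAL4 and GAL4-UAS-driven reporters; 24 h compound exposure. Reporter mRNA quantified by RT-PCR with fluorescent labelling and capillary electrophoresis; gain-of-signal fitted relative to DMSO baseline.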

Assay [19] can be described thus: ATG_NF_kB_CIS: Attagene CIS-FACTORIAL HepG2 Assay for human Nuclear Factor Kappa B (NF-kB) (AID 2282991). As to conditions: HepG2 Attagene cis-factorial NF-kB reporter mRNA; actives raise or lower the signal. The procedure, abridged: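 Fluorescence of labelled RT-PCR products separated by capillary electrophoresis gives reporter mRNA levels from transfected HepG2 cells exposed 24 h; values are fitted in both directions relative to DMSO.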

For assay [20], the target named is Retinoic acid receptor alpha (Homo sapiens) (UniProt P10276). Nature of the assay: ATG_RARa_TRANS: Attagene TRANS-FACTORIAL HepG2 Assay for human Retinoic Acid Receptor alpha (RARa) (AID 2283005; active = hit-call score of the fitted dose curve at least 0.9, where 1 is the maximum). The procedure, abridged:
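HepG2 cells transiently transfected with multiple reporter units expressing chimeric RARα-GAL4 fusion, with GAL4-UAS-driven reporters. After 24 h compound exposure, reporter mRNA induction quantified by RT-PCR and capillary electrophoresis with fluorescent labeling; gain-of-signal fitted relative to DMSO control.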

Molecules are shown by their SMILES. Results filed as inconclusive are left out. Active and inactive are the calls of the source. The calls were made as follows, unless noted: active = hit-call score of the fitted dose curve at least 0.9, where 1 is the maximum; inactive = score below 0.9.

Chain of human Peroxisome Proliferator-activated Receptor delta (PPARd), PPARD (gene 5467) (Q03181 whole entry, looked up, the tested form may be a part): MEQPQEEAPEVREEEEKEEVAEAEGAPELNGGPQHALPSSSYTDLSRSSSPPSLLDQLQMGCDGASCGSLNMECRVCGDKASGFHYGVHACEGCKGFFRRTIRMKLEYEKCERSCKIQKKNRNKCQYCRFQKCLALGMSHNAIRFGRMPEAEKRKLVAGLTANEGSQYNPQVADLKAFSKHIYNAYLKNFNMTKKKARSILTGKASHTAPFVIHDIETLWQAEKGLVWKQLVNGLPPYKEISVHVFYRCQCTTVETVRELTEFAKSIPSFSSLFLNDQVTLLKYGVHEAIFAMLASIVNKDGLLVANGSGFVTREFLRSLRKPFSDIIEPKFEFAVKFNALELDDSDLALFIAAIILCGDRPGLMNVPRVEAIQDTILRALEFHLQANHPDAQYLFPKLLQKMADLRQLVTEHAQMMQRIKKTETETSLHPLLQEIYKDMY
Chain of human Retinoic Acid Receptor gamma (RARg), RARG (gene 5916) (P13631 whole entry, looked up, the tested form may be a part): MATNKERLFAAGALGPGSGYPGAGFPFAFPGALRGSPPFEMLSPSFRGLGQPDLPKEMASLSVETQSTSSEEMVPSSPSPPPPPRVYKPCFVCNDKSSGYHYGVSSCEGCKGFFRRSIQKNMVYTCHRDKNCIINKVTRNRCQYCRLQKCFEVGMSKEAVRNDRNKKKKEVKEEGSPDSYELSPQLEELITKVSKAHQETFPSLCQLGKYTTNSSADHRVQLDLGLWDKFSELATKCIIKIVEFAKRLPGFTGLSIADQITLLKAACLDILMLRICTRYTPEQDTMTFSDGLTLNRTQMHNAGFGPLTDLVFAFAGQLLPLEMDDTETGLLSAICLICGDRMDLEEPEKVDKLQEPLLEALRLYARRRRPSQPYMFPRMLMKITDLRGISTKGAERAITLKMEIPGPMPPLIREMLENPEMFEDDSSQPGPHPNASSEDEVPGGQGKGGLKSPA
Chain of Peroxisome proliferator-activated receptor gamma (Homo sapiens) (P37231 whole entry, looked up): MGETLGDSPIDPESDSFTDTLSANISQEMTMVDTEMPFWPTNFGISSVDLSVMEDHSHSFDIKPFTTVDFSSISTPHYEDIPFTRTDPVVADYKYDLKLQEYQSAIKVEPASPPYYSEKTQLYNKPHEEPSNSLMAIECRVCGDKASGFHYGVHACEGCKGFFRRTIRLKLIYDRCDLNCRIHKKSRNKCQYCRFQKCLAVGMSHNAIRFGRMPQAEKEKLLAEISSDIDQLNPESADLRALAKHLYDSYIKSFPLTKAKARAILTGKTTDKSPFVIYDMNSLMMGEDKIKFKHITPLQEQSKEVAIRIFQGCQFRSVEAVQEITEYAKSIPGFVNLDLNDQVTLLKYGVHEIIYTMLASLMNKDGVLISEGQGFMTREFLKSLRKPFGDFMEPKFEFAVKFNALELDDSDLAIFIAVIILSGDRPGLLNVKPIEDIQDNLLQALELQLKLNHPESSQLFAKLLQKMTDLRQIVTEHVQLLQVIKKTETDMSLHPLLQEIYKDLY
Chain of Cellular tumor antigen p53 (Homo sapiens) (P04637 whole entry, looked up): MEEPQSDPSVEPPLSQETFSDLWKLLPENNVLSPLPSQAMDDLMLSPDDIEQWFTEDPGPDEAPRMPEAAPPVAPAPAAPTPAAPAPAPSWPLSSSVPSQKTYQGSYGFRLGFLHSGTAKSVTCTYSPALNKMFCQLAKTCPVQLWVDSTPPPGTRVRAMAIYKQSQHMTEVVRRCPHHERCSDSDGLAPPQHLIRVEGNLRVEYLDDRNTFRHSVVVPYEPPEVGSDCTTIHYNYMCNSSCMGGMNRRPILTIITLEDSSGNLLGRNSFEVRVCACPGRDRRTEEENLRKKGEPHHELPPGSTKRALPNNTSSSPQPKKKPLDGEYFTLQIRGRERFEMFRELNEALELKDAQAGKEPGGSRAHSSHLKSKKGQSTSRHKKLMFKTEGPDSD
Chain of Myc proto-oncogene protein (Homo sapiens) (P01106 whole entry, looked up): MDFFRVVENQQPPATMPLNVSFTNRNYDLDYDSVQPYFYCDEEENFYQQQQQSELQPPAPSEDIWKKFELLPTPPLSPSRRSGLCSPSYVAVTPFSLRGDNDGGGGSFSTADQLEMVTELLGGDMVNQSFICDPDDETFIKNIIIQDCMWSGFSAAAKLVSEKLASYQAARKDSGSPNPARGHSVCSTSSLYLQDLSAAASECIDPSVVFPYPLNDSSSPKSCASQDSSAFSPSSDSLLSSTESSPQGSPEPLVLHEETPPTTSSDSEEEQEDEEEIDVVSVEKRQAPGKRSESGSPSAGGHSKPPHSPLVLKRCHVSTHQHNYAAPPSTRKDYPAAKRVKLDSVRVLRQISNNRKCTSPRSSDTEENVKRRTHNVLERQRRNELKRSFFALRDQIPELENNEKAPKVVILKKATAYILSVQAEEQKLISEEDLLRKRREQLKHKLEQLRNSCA
Chain of human Peroxisome Proliferator-activated Receptor alpha (PPARa), PPARA (gene 5465) (Q07869 whole entry, looked up, the tested form may be a part): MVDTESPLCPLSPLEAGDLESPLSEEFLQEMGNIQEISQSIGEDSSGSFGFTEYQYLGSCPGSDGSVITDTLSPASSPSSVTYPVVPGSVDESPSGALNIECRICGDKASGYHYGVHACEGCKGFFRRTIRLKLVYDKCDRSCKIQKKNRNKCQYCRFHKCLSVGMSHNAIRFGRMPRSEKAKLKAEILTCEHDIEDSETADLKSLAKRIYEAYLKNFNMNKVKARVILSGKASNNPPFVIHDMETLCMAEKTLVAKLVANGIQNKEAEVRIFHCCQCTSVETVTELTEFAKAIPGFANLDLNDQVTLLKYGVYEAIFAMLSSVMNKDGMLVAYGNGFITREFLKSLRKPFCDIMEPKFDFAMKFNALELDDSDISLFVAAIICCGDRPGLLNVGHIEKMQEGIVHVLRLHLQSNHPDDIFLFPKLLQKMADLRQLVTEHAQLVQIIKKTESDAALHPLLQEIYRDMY
Chain of Nuclear receptor subfamily 1 group I member 2 (Homo sapiens) (O75469 whole entry, looked up, the tested form may be a part): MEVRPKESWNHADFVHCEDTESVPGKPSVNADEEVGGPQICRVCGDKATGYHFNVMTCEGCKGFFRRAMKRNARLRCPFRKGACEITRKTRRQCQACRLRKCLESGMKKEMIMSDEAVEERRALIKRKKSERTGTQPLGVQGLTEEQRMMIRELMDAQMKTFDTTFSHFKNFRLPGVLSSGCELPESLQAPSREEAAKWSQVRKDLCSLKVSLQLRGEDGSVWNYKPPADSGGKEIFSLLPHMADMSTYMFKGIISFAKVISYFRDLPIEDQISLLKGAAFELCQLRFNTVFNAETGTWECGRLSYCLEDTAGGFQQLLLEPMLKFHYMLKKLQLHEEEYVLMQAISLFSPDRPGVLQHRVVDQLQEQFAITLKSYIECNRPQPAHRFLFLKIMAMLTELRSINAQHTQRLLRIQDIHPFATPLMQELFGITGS
Chain of human Retinoic Acid Receptor beta (RARb), RARB (gene 5915) (P10826 whole entry, looked up, the tested form may be a part): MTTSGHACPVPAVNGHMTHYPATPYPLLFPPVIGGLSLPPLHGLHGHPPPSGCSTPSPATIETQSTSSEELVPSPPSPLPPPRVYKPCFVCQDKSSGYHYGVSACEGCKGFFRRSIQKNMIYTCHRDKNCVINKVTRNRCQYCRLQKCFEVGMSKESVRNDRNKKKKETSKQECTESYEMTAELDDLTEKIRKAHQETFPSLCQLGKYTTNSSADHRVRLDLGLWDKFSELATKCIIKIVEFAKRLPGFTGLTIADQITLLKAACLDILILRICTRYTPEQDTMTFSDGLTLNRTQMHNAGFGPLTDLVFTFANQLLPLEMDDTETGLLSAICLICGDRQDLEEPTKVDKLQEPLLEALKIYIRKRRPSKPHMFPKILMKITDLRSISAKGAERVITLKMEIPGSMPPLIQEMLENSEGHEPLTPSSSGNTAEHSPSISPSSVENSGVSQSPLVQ
Chain of Retinoic acid receptor alpha (Homo sapiens) (P10276 whole entry, looked up, the tested form may be a part): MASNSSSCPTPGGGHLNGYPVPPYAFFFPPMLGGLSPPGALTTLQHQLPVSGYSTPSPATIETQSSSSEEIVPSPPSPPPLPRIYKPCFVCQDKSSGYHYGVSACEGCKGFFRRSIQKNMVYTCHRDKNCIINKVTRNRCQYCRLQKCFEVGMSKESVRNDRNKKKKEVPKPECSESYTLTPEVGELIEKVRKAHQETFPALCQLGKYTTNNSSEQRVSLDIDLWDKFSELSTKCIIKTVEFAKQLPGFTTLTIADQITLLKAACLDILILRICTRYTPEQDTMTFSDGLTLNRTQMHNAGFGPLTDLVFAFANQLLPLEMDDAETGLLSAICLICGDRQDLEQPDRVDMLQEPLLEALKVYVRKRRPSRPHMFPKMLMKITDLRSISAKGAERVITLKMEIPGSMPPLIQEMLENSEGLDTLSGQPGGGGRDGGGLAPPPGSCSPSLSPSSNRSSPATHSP
Chain of human RAR-related Orphan Receptor beta (RORb), RORB (gene 6096) (Q92753 whole entry, looked up, the tested form may be a part): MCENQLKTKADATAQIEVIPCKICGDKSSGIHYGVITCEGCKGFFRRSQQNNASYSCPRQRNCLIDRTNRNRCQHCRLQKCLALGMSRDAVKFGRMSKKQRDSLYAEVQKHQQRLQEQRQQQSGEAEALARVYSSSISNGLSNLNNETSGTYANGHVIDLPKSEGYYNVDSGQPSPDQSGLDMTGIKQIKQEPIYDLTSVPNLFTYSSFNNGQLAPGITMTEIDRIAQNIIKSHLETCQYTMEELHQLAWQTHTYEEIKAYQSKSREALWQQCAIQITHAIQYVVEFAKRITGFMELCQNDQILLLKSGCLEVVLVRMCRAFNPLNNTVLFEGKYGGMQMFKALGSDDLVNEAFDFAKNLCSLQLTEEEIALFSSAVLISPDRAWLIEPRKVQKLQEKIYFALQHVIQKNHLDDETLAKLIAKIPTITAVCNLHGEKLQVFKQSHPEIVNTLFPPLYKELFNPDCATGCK

In the case of `CCCCCCCCCCCCCCCC(=O)OC/C=C(C)/C=C/C=C(C)/C=C/C1=C(C)CCCC1(C)C`, the compound was called inactive in assay [1], in assay [2], in assay [4], in [5], in assay [6] and in assay [8]. For the same compound, the outcome in [9], in assay [10], in assay [11] and in [15] was inactive. Further, the AC50 in assay [3] is 23.9 µM (active); in assay [7] it was 20 µM (active); in [12], 4.06 µM (active); in assay [13], 37.9 µM (active); in [14], 2.82 µM (active).

On to `C=CCN(CC=C)CC=C`, for which the compound was classed as inactive in assay [1], in [2], in assay [3], in assay [16] and in [14].

As to `CC(C)(C)c1ccc(C(=O)O)cc1`, the compound was called inactive in [1], in [2], in assay [3], in assay [17], in assay [4] and in assay [13]. The compound was called inactive in [14].

For the compound `CCCCCCOCCOCCO`, the result in [1], in assay [2], in assay [3], in assay [10], in assay [13] and in assay [14] was inactive. The outcome in assay [18] was inactive.

`C=C(C)C(=O)OCCOC1CC2CC1C1C=CCC21` (configuration not stated): the call in [2], in assay [17], in assay [4], in assay [9], in [10] and in assay [13] was inactive. In assay [14], the outcome was inactive. Further, the concentration at half-maximal activity (AC50) in assay [3] was 177 µM (active).

On to `C[Si]1(C)O[Si](C)(C)O[Si](C)(C)O1`, for which the result in [2], in assay [19], in [3], in assay [17], in assay [4] and in assay [9] was inactive. For the same compound, the compound was classed as inactive in [10], in assay [16], in assay [13] and in [18].

`O=C1c2ccccc2C(=O)c2c(O)ccc(O)c21`: the outcome in [2], in assay [17], in assay [4], in assay [7], in assay [9] and in assay [11] was inactive. In addition, the compound was classed as inactive in assay [16], in assay [20] and in [18]. Further, the AC50 in [19] was 2.27 µM (active); in assay [3], 4.07 µM (active); in assay [5], 1.21 µM (active); in [6], 3.02 µM (active); in [8], 4.31 µM (active); in assay [12], 2.95 µM (active). For the same compound, the figures for the AC50 in assay [13] and in assay [14] were 8.37 µM (active) and 8.69 µM (active), respectively.

Take `CC(O)C1CCCCC1` (configuration not stated): the compound was called inactive in assay [2], in assay [3], in [17], in assay [9], in [20] and in assay [13]. For the same compound, the outcome in assay [18] was inactive.

Turning to `CS(=O)(=O)c1ccc(Cl)cc1`, the outcome in assay [2], in [3], in [17], in assay [10], in assay [14] and in assay [15] was inactive.
